# Active and inactive are the calls of the source.
# Tests used:
# [1] = tested on: Plasmodium falciparum Sir2 (PF13_0152, Sir2A); test: Plasmodium falciparum Sir2A binding compounds – biochemical, small-molecule microarray, 635 nm fluorescence, primary screen (AID 1098); conditions: fluorescence 635 nm, higher = more signal;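 further: score merges spot fluorescence intensity with its signal-to-noise ratio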
# [2] = probe aDKK1 binding to arrayed compounds – biochemical, biotinylated probe, 635/667 nm fluorescence, primary screen (AID 1099); conditions: small-molecule microarray, higher = more signal;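 further: score merges 667nm spot fluorescence with signal to noise across triplicate slides; reference of the scale not given here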
# [3] = probe aCHRDL2 binding to arrayed compounds – biochemical, biotinylated probe, 635/667 nm fluorescence, primary screen (AID 1100); conditions: small-molecule microarray, higher = more signal
# [4] = change in splice reporter luminescence, either direction, cell-based, HEK293, spliceosome inhibition project, primary screen (AID 1101); conditions: HEK293 splicing luciferase reporter, 24 h, higher = more signal, called active from +8 up or from −8 down;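 further: HEK293 cells carrying a splicing-competent luciferase reporter gene; test concentration not given here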
# [5] = biological target: Fibroblast growth factor 10 (Homo sapiens) (UniProt O15520); test: compounds binding fibroblast growth factor 10 – biochemical, small-molecule microarray, 635 nm fluorescence, primary screen (AID 1102); conditions: FGF10 binding, fluorescence 635 nm, higher = more signal
# Fibroblast growth factor 10 (Homo sapiens), sequence (O15520 whole entry, looked up): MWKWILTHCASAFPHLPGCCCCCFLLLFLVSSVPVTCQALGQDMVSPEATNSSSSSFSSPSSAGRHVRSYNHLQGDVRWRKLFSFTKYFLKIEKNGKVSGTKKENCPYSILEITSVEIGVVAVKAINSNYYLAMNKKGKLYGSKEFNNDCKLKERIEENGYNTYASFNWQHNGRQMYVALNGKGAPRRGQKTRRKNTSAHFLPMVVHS
# [6] = tested on: glycogen synthase kinase-3 (GSK3A per assay name; protocol says GSK3B); test: compounds binding glycogen synthase kinase-3 – biochemical, small-molecule microarray, 635 nm fluorescence, GSK3A, primary screen (AID 1103); conditions: fluorescence 635 nm, higher = more signal; further: the record names both GSK3A and GSK3B
# [7] = biological target: Epidermal growth factor receptor (Homo sapiens) (UniProt P00533); test: compounds binding epidermal growth factor receptor – biochemical, small-molecule microarray, 635 nm fluorescence, primary screen (AID 1104); conditions: EGFR binding, higher = more signal;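 further: score merges 667 nm emission intensity with spot signal to noise over triplicate slides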
# Epidermal growth factor receptor (Homo sapiens), sequence (P00533 whole entry, looked up): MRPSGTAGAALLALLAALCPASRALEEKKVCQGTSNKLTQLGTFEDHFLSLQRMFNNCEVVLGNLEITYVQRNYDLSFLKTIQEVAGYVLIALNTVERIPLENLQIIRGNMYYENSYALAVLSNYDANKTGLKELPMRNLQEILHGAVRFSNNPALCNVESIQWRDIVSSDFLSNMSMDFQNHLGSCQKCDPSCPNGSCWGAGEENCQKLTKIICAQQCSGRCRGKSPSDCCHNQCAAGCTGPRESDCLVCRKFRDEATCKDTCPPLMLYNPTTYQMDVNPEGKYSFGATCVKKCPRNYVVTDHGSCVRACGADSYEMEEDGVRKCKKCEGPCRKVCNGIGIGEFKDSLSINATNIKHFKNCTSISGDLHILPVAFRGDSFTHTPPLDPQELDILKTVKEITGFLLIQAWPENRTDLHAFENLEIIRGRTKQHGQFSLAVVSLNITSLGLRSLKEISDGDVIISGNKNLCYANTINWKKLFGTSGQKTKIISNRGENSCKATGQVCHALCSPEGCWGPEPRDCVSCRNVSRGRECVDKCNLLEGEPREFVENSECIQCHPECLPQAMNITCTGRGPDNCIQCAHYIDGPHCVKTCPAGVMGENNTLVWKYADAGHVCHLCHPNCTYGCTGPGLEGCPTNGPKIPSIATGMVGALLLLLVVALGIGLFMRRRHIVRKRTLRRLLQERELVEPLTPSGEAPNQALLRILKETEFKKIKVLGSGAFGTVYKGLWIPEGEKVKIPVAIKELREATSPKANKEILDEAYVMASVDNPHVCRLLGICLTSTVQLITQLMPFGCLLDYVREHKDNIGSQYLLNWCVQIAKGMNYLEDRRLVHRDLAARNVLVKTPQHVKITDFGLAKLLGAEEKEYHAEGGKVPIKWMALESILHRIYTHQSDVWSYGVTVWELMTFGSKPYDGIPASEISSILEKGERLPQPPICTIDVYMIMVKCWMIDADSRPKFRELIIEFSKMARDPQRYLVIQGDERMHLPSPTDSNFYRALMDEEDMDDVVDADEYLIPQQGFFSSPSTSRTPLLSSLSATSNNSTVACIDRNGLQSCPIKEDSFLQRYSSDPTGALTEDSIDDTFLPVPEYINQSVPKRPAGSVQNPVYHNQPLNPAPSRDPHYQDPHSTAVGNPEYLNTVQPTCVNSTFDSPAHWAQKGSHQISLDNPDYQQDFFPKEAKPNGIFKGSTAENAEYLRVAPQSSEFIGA
# [8] = biological target: Follistatin-related protein 3 (Homo sapiens) (UniProt O95633); test: compounds binding follistatin-related protein 3 – biochemical, small-molecule microarray, 635 nm fluorescence, primary screen (AID 1105); conditions: FSTL3 binding, higher = more signal;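 further: score merges emission near 667 nm and signal to noise per printed spot across three slides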
# Follistatin-related protein 3 (Homo sapiens), sequence (O95633 whole entry, looked up): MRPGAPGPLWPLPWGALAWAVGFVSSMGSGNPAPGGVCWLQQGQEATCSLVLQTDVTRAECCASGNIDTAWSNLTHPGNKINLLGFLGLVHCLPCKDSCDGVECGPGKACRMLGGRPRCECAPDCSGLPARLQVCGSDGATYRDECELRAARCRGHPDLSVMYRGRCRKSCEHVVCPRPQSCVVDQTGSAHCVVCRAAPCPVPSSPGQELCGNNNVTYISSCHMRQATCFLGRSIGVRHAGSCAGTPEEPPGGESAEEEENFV
# [9] = biological target: Dickkopf-related protein 1 (Homo sapiens) (UniProt O94907); test: small molecules binding DKK1 protein – biochemical, small-molecule microarray, 635 nm fluorescence scan, primary screen (AID 1106); conditions: higher = more signal;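 further: score merges emission near 667 nm with signal to noise over three replicate slides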
# Dickkopf-related protein 1 (Homo sapiens), sequence (O94907 whole entry, looked up): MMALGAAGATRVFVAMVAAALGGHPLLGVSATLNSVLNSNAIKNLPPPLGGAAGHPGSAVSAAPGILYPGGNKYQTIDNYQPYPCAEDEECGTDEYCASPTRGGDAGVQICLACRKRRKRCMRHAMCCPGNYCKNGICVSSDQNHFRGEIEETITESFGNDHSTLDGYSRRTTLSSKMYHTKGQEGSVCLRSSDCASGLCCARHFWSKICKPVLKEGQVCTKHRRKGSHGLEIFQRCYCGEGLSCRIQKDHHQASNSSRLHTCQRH
# [10] = tested on: Inhibin beta A chain (activin A); test: small molecules binding activin A – biochemical, small-molecule microarray, 635 nm fluorescence scan, primary screen (AID 1107); conditions: INHBA, higher = more signal;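 further: mouse activin A protein probed at 4.33 µg/mL on printed slides; score merges bound-protein fluorescence near 667 nm with spot signal-to-noise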
Structure (SMILES),composite z-score [1],composite z-score [2],composite z-score [3],z-score [4],composite z-score [5],composite z-score [6],composite z-score [7],composite z-score [8],composite z-score [9],composite z-score [10]
C=CCC(OC(C)=O)[C@@H]1[C@@H](N(Cc2ccc(-c3cccc(C(F)(F)F)c3)o2)C(=O)c2ccc(-c3ccccc3)cc2)c2cc(OCCCO)ccc2N1C(=O)Cc1ccc2ccccc2c1 (stereo not given in full),-0.417,-0.155,0.532,-0.435 (inactive),-0.186,-1.22,-0.782,-0.116,-0.403,0.841
[N-]=[N+]=NCc1ccccc1C[C@@]1(C(N)=O)N=C(c2ccc(OCCCO)cc2)O[C@@H]1c1ccccc1,1.15,0.67,1.04,-1.01 (inactive),0.001,-0.238,-0.892,-0.443,-1.38,0.389
CC(C)(C)OC(=O)COc1cccc(C(=O)CCN2CCOCC2)c1,0.213,0.684,0.929,0.849 (inactive),-0.189,0.136,-0.67,-0.272,-0.285,1.54
CCOC(=O)C[C@H]1[C@H](OC(=O)c2ccccc2-c2ccccc2)[C@@H](NC(=O)c2ccc3ccccc3n2)c2cc(OCCCO)ccc2N1C(=O)Cc1ccc(OC)cc1,-0.235,0.0006,-0.302,-0.378 (inactive),0.463,0.0131,0.238,0.176,0.0349,0.711
C=C(COC)C(=O)CC[C@@H](OC(C)=O)c1cccc(OCCO)c1,0.114,-0.0524,0.225,1.32 (inactive),1.38,-0.911,-0.934,-0.303,0.227,1.01
COc1ccc([Si](C)(C)[C@@H]2[C@@H](CCO)O[C@]3(C(=O)N(Cc4ccccc4)c4ccc(N5C(=O)c6cccc7cccc5c67)cc43)[C@H]2C)cc1,1.42,0.0194,0.42,-0.884 (inactive),-0.231,-0.642,-0.0299,-0.448,-0.0876,-0.344
COc1cccc(C)c1NC(=O)O[C@H]1[C@H](OC(=O)Nc2ccccc2-c2ccccc2)[C@H](OC(=O)Nc2ccccc2-c2ccccc2)[C@@H](OC)O[C@@H]1CO,0.861,0.796,0.549,0.118 (inactive),1.18,1.33,0.649,1.3,0.717,0.729
C=C(COC)/C(=C/C[C@H](OC(=O)c1ccncc1)c1ccc(CO)o1)c1cnc2ccccc2c1,0.296,-0.155,-0.137,0.801 (inactive),1.12,0.986,0.387,1.34,0.348,1.81
COc1ccc(C#Cc2ccc3c(c2)[C@]2(C(=O)N3)[C@H](c3ccc(O)cc3)N3[C@H](c4ccccc4)[C@H](c4ccccc4)OC(=O)[C@H]3[C@@H]2C(=O)Nc2nc3ccccc3s2)cc1,1.48,0.223,0.342,-0.793 (inactive),1.28,1.31,0.45,1.2,0.775,-0.604
COC(=O)[C@@]1(Cc2ccc(OC)cc2)[C@H]2c3cc(C(=O)N4CCCC4)n(CCc4c[nH]c5ccc(O)cc45)c3C[C@H]2CN1C(=O)c1ccccc1,1.29,1.24,1.2,0.129 (inactive),1.06,0.778,0.309,1.13,-0.32,1.51
C=CC[C@@H](OC(=O)Nc1ccc(SC)cc1)c1ccc(O)c(F)c1,0.522,0.0488,0.404,-1.79 (inactive),0.214,-0.0142,-0.361,0.155,0.183,0.77
CCCC=C(CCC)[C@@H](NC(=O)c1cccs1)c1ccc(C(=O)OC)cc1,0.366,1.96,0.824,-0.571 (inactive),1.31,0.625,0.782,0.89,0.473,-0.032
Cc1ccc(S[C@]2(C(=O)NCCN3CCOCC3)CC(=O)N(Cc3ccccc3Cl)[C@@H]2c2ccc(CO)cc2I)cc1,1.65,-0.831,-0.0429,-0.849 (inactive),0.133,-0.207,-1.29,-0.355,-1.82,1.07
COCCOC(=O)N1C(=O)[C@@]2(c3cc(C#CC4(O)CCCCCC4)ccc31)[C@H](C(=O)Nc1nc3ccccc3s1)[C@H]1C(=O)O[C@H](c3ccccc3)[C@H](c3ccccc3)N1[C@@H]2c1ccc(O)cc1,1.26,0.316,0.407,1.36 (inactive),0.992,1.29,0.605,1.3,0.875,0.363
Cc1ccc(S[C@]2(C(=O)NCc3ccccc3)CC(=O)N(C3CCCCC3)[C@@H]2c2ccc(CO)cc2I)cc1,1.25,-0.0018,0.379,-1.49 (inactive),0.861,0.1,-0.104,0.226,-0.358,-0.0734
N[C@@H](Cc1ccccc1)C(=O)NCc1cn(Cc2ccccc2)nn1,-0.522,0.0195,-0.283,0.0702 (inactive),0.735,0.179,0.113,0.594,0.545,0.85
Cc1ccc(N2C(=O)c3ccccc3[C@@H](C(=O)NCCCN(C)C)[C@@H]2c2ccc(CO)cc2)nc1,0.451,1.51,0.824,-0.556 (inactive),-0.514,-0.298,0.239,0.102,-0.06,-0.153
COCCCNC(=O)[C@@]1(CCC(=O)OC(C)(C)C)N=C(c2ccc(OCCCO)cc2)O[C@H]1c1ccccc1N=[N+]=[N-],1.46,1.36,1.32,-0.912 (inactive),1.23,1.31,-0.182,0.209,0.795,0.739
CC(C)c1ccc(NN2C(C(O)c3ccc(C#N)cc3)C=CC3C(=O)N(c4ccccc4)C(=O)C32)cc1 (stereo not given),1.28,0.935,0.836,0.44 (inactive),0.98,0.888,0.397,1.24,-0.103,1
COC(=O)[C@]1(CCS(=O)(=O)c2ccccc2)N=C(c2ccc(OCCCO)cc2)O[C@@H]1c1ccccc1N=[N+]=[N-],1.62,0.99,1.12,-0.571 (inactive),1.3,1.3,0.416,1.2,0.666,0.199
[N-]=[N+]=NCc1ccccc1[C@@H]1OC(c2ccc(OCCCO)cc2)=N[C@]1(CCS(=O)(=O)c1ccccc1)C(=O)O,0.654,0.79,0.95,-0.551 (inactive),0.559,-0.0623,-0.231,-0.337,-0.713,1
COCCCNC(=O)[C@@H]1c2ccccc2C(=O)N(C(C)C)[C@H]1c1ccc(CO)cc1,0.634,-0.0293,0.39,0.555 (inactive),-0.346,-0.291,-0.104,0.115,0.0487,0.761
O=C(c1ccccc1)N1C(=O)[C@]2(Cc3ccccc31)N=C(c1ccc(OCCCO)cc1)O[C@@H]2c1ccccc1,1.2,-0.0088,0.339,-0.936 (inactive),1.42,1.31,0.0998,0.554,0.405,0.0538
CCCCCC1=C2CNC(C)(C(=O)OC)C=C2C(C)C1=O (stereo not given),-0.0215,0.827,0.865,1.23 (inactive),0.0992,-1.1,-0.476,-0.713,-0.52,1.16
CO[C@H]1O[C@H](CO)[C@@H](OC(=O)CCc2ccccc2)[C@@H]2OC(=O)[C@@H](Cc3ccccc3)C/C=C/C[C@H](Cc3ccccc3)C(=O)O[C@@H]12,0.228,0.253,0.585,-1.57 (inactive),0.469,0.714,-0.199,1.11,0.46,0.925
C#Cc1cc2ccccc2oc1=O,0.253,-0.265,0.256,3.33 (inactive),-0.347,-0.748,-2.35,-2.4,-1.87,-1.73

# — PubChem BioAssay
